From PubChem BioAssay (NCATS)
Records with an inconclusive call do not appear. A number with no mark means an inactive call. Active and inactive are the calls of the source. Calls follow the shape of the dose curve; as a rule, active = well fitted cell-killing curve with a large enough effect; inconclusive = small, poorly fitted or top-dose-only effect; inactive = flat fitted curve, though single readings scatter.

Experiment: MultiTox-Fluor Cytotoxicity Assay - LYMP1-001 - Live Cells (AID 947);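 as to activity change, negative = cytotoxicity: 0% = DMSO only and full inhibition = tetraoctylammonium bromide control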
Conditions: LYMP1-001 lymphoblastoid cells, live-cell protease fluorescence viability; series mostly up to 92.2 µM; activity change, negative = cytotoxicity: at the top concentration
Excerpt: NIH Chemical Genomics Center [NCGC]
NIH Molecular Libraries Screening Centers Network [MLSCN]
National Institutes of Environmental Health Sciences [NIEHS]
National Toxicology Program [NTP]
We have developed a 1536-well cell-based assay for quantitative high throughput screening (qHTS) against a number of cell lines to determine in vitro cytotoxicity of small molecules. This particular assay uses a human lymphoblastoid cell line (LYMP1-001) purchased from Coriell Institute.
NCGC Assay Protocol Summary:
The MultiTox-Fluor Cytotoxicity Assay (Promega) is a homogeneous method to simultaneously measure the relative number of live and dead cells in culture by detecting changes in cell membrane integrity. There are two fluorogenic peptide substrates in the assay reagent. Viable cells are determined when the cell-permeant substrate (GF-AFC) enters the cell and is cleaved by protease from live cells resulting in liberated fluorophore. This live-cell protease activity restricted to viable cells is proportional to cell number. The dead cells are determined by using fluorogenic cell-impermeant peptide substrate (bis-AAF-R110) which cleaved by dead cell proteases leaking from damaged cell membrane.
Using the MultiTox-Fluor Cytotoxicity Assay, the relative number of live cells was measured in the lymphoblastoid cell line with complete culture medium following compound treatment for 16 hours. The assay was performed in opaque black Kalypsys 1536-well plates. In the screen, tetraoctylammonium bromide was used as positive control. Library compounds were measured for their ability to cause acute toxicity in the cell line, as reflected by a decrease in live cell protease activity, in a concentration-dependent manner. […] AC50 values were determined from concentration-response data modeled with the standard Hill equation.
qHTS protocol for MultiTox-Fluor Cytotoxicity assay
[Step] [Parameter] [Value] [Description]
1. Reagent; 5 uL; 2500 lymphoblastoid cells/well
2. Time; 5 hr; 37 C incubation
4. Controls; 23 nL; Tetraoctylammonium bromide 6.4pM to 92 uM
5. Time; 16 hr; 37 C incubation
6. Reagent; 5 uL; MuliTox-Fluor Assay reagent
7. Time; 60 min; Room Temperature
8. Detection; live-cell fluorescence (Ex/Em=405/510); EnVision plate reader
Keywords: cell viability, cytotoxicity, lymphoblastoid cell line, fluorescence, NTPHTS, NTPHTS_NCGC, NIEHS, EPA, DSSTox, MLSMR, MLSCN, NIH Roadmap, qHTS, NCGC
Potency is read from the fitted curve at half-maximal effect.

| Structure (SMILES) | activity change, negative = cytotoxicity [%] | Potency |
| --- | --- | --- |
| COC1=CC(=O)O[C@@H](/C=C/c2ccccc2)C1 | 1.78 |  |
| O=C1C2CC=CCC2C(=O)N1SC(Cl)(Cl)Cl (centres undefined) |  | 12.6 µM (active) |
| O=C1CCO1 | 8.48 |  |
| O=C1C=CC(=O)C=C1 | -14 |  |
| O=C/C=C/c1ccccc1 |  | inactive |
| C[C@H]1CCC[C@H](O)CCCCCc2cc(O)cc(O)c2C(=O)O1 | -25.4 |  |
| CC(C)Nc1ccc(Nc2ccccc2)cc1 |  | 31.6 µM (active) |
| Clc1ccccc1Cl | 10.5 |  |
| O=CC=O | 9.86 |  |
| O=[N+]([O-])c1ccc(F)c([N+](=O)[O-])c1 | -6.17 |  |
| CCCCCl | -1.86 |  |
| [O]=[Cr](=[O])([OH])[O][Cr](=[O])(=[O])[OH] |  | inactive |
| [Cl-].[Cl-].[Hg+2] |  | 31.6 µM (active) |
| [O]=[Cd] | -19.4 |  |
| C[C@]12CCC(=O)C[C@@H]1CC[C@@H]1[C@@H]2CC[C@]2(C)[C@@H](O)CC[C@@H]12 | -3.54 |  |
| S=C=S | 10.9 |  |
| CCOC(=O)c1ccccc1C(=O)OCC | 14 |  |
| CC(C)(C)c1cc(O)ccc1O |  | inactive |
| Oc1cc(Cl)c(Cl)cc1Cl | -9.27 |  |
| ClC=C(Cl)Cl | -0.445 |  |
| O=Cc1ccco1 | 7.27 |  |
| O=C(O)C(Cl)(Cl)Cl |  | inactive |
| O=[N+]([O-])c1ccccc1 | 8.29 |  |
| COc1ccc2c(c1OC)C(=O)OC2C1c2cc3c(cc2CCN1C)OCO3 (centres undefined) | -20.5 |  |
| CCCCCCCCOC(=O)c1ccccc1C(=O)OCCCCCCCC | 11.7 |  |
| C[C@H]1CC[C@@H]2[C@@H](C)[C@H]3[C@H](C[C@H]4[C@@H]5CC=C6CC(O[C@@H]7O[C@H](CO)[C@H](O)[C@H](O[C@@H]8O[C@H](CO)[C@@H](O)[C@H](O)[C@H]8O)[C@H]7O[C@H]7O[C@@H](C)[C@H](O)[C@@H](O)[C@H]7O)CC[C@]6(C)[C@H]5CC[C@]34C)N2C1 (some centres undefined) |  | 31.6 µM (active) |
| NNC(N)=O | 5.09 |  |
| C=CCN=C=S | -19.5 |  |
| ClC(Cl)(Cl)Cl |  | inactive |
